Experimental data from paper PMC5540273 (PLoS ONE, 2017).

Each molecule was assayed on HIPK1. Conditions: concentration: 1 μM, replicates: in singlicate; n = 1.
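Note: KINOMEscan kinase panel screen.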

Structure (SMILES) | %Inh [%]
C[C@@H]1CC[C@H](C(=O)NC2CCCCC2)CN1c1cc(-c2ccc3c(N)n[nH]c3c2)nc(N)n1 [GSK2291363] | 9
Cc1nc(N(C)[C@H]2CN(C(=O)CC#N)CC[C@H]2C)c2cc[nH]c2n1 | 6
Nc1nccc2scc(-c3ccc4c(c3)CCN4C(=O)Cc3ccccc3)c12 [GSK2576924] | 0
COc1cc(OC)cc(-c2cc3cnc(N)nc3nc2NC(=O)NC(C)(C)C)c1 | 15
O=C(Nc1n[nH]c2cc(-c3ccccc3F)ccc12)C1CC1 [SB-733371] | 2
CCCNC(=O)Nc1ccc(Oc2ncnc3ccn(C)c23)cc1 | 35
COc1cc2ncn(-c3cc(OCc4ccncc4Br)c(C(N)=O)s3)c2cc1OC [GW854278] | 0
Cc1nn2c(=O)cc(N3CCOCC3)nc2n1Cc1cccc(Cl)c1Cl [GSK2342769] | 0
Cc1c(Cn2c(C)nn3c(=O)cc(N4CCO[C@H](C)C4)nc23)cccc1C(F)(F)F [GSK2373690] | 13
COc1cc2nccc(Nc3ccc(OCc4ccc(NC(C)=O)cc4)cc3)c2cc1OC.Cl [GW440135] | 0
Cc1cccc(-c2nc(Nc3ccc4c(cnn4C)c3)c3ccccc3n2)n1 [GW876731] | 0
CCCC(=O)Nc1n[nH]c2ncc(-c3cccc4ccccc34)cc12 [SB-642057] | 0
FC(F)(F)c1ccc(-c2ncn(CCCN3CCOCC3)c2-c2ccncc2)cc1 [SB-217780] | 18
OCCCNc1nccc(-c2c(-c3cccc(C(F)(F)F)c3)nn3cc(C(F)(F)F)ccc23)n1 [GW630813] | 0
COc1cc(Nc2nccc(N3CCC(NC(=O)C4COc5ccccc5O4)C3)n2)cc(OC)c1OC (centres unmarked) [GSK1379761] | 0
CCc1ccc(-c2ccc3c(c2)-c2nn(C)cc2S(=O)(=O)N3C)cc1 | 0
COc1cc(Nc2nccc(N3CCC(NC(=O)C(C)c4ccc(Cl)cc4)C3)n2)cc(OC)c1OC (centres unmarked) [GSK1379757] | 0
CCS(=O)c1ccc(-c2coc3ccc(-c4nnc(C)o4)cc23)cc1 (centres unmarked) | 30
O=C1NC(=O)C(c2ccccc2)=C1Nc1cccc(O)c1 [SB-390534] | 8

Structure (SMILES) | %Inh [%]
COc1cccc(-n2cnc3c(N)ncnc32)c1 [SKF-97416] | 18
COc1cc2ncn(-c3cc(OCc4ccncc4)c(C(N)=O)s3)c2cc1OC [GSK336313] | 15
COC(=O)c1c(-c2ccccc2)c2cc(Br)ccc2c(=O)n1Cc1ccc(S(C)(=O)=O)cc1 | 33
Nc1ncnc2c1ncn2-c1cccc(F)c1 [SKF-97560] | 12
Nc1n[nH]c2nnc(-c3ccccc3)c(-c3ccccc3)c12 [GW554060] | 50
Cc1ccc(-c2ccc3c(ccc4sc5c(c43)NC[C@@H](C)N=C5N(C)C)n2)cn1 | 0
COc1cc2ncn(-c3cc(OCc4ccc(S(C)(=O)=O)cc4)c(C(N)=O)s3)c2cc1OC [GW869979] | 0
Cl.NS(=O)(=O)c1cccc(Nc2cc(-c3ccc(F)cc3)n[nH]2)c1 [GW824645] | 36
COc1cccc(C2=C(N(C)c3ccccc3)C(=O)NC2=O)c1 [SB-334865] | 0
CCn1c(-c2ccoc2)nc2cnccc21 [SB-733887] | 0
COc1cc2nccc(Nc3cccc(Oc4ccccc4)c3)c2cc1OC.Cl [GW284543] | 0
CCC(=O)c1c(-c2ccccc2)c2cc(Cl)ccc2c(=O)n1Cc1cc(S(C)(=O)=O)n(CC(N)=O)n1 | 29
CCn1c(-c2nonc2N)nc2ccccc21 [SB-693162/GW549034] | 29
CN(C)c1cc(-c2ccc3c(N)n[nH]c3c2)nc(N)n1 [GSK2219329] | 0
Cc1ccccc1COc1cc(-n2cnc3cc(Cl)ccc32)sc1C(N)=O [GW813349] | 30
Cl.c1ccc(Cn2cnc3cc(Nc4ncnc5ccccc45)ccc32)cc1 [GW272142] | 0
Nc1ncnc2c1ncn2-c1cccc2ccccc12 [SKF-97184] | 34
COc1ccc(CNC(=O)NC2CCN(c3ccnc(Nc4ccc(F)cc4)n3)C2)cc1 (centres unmarked) [GSK1379706] | 19

These molecules were tested on HIPK2. Conditions: concentration: 1 μM, replicates: in singlicate; n = 1.

Structure (SMILES) | %Inh [%]
C[C@@H]1CC[C@H](C(=O)NC2CCCCC2)CN1c1cc(-c2ccc3c(N)n[nH]c3c2)nc(N)n1 [GSK2291363] | 0
Cc1nc(N(C)[C@H]2CN(C(=O)CC#N)CC[C@H]2C)c2cc[nH]c2n1 | 0
Nc1nccc2scc(-c3ccc4c(c3)CCN4C(=O)Cc3ccccc3)c12 [GSK2576924] | 0
COc1cc(OC)cc(-c2cc3cnc(N)nc3nc2NC(=O)NC(C)(C)C)c1 | 0
O=C(Nc1n[nH]c2cc(-c3ccccc3F)ccc12)C1CC1 [SB-733371] | 0
CCCNC(=O)Nc1ccc(Oc2ncnc3ccn(C)c23)cc1 | 29
COc1cc2ncn(-c3cc(OCc4ccncc4Br)c(C(N)=O)s3)c2cc1OC [GW854278] | 4
Cc1nn2c(=O)cc(N3CCOCC3)nc2n1Cc1cccc(Cl)c1Cl [GSK2342769] | 0
Cc1c(Cn2c(C)nn3c(=O)cc(N4CCO[C@H](C)C4)nc23)cccc1C(F)(F)F [GSK2373690] | 0
COc1cc2nccc(Nc3ccc(OCc4ccc(NC(C)=O)cc4)cc3)c2cc1OC.Cl [GW440135] | 0
Cc1cccc(-c2nc(Nc3ccc4c(cnn4C)c3)c3ccccc3n2)n1 [GW876731] | 14
CCCC(=O)Nc1n[nH]c2ncc(-c3cccc4ccccc34)cc12 [SB-642057] | 0
FC(F)(F)c1ccc(-c2ncn(CCCN3CCOCC3)c2-c2ccncc2)cc1 [SB-217780] | 52
OCCCNc1nccc(-c2c(-c3cccc(C(F)(F)F)c3)nn3cc(C(F)(F)F)ccc23)n1 [GW630813] | 0
COc1cc(Nc2nccc(N3CCC(NC(=O)C4COc5ccccc5O4)C3)n2)cc(OC)c1OC (centres unmarked) [GSK1379761] | 0
CCc1ccc(-c2ccc3c(c2)-c2nn(C)cc2S(=O)(=O)N3C)cc1 | 0
COc1cc(Nc2nccc(N3CCC(NC(=O)C(C)c4ccc(Cl)cc4)C3)n2)cc(OC)c1OC (centres unmarked) [GSK1379757] | 0
CCS(=O)c1ccc(-c2coc3ccc(-c4nnc(C)o4)cc23)cc1 (centres unmarked) | 43
O=C1NC(=O)C(c2ccccc2)=C1Nc1cccc(O)c1 [SB-390534] | 18

Structure (SMILES) | %Inh [%]
COc1cccc(-n2cnc3c(N)ncnc32)c1 [SKF-97416] | 22
COc1cc2ncn(-c3cc(OCc4ccncc4)c(C(N)=O)s3)c2cc1OC [GSK336313] | 0
COC(=O)c1c(-c2ccccc2)c2cc(Br)ccc2c(=O)n1Cc1ccc(S(C)(=O)=O)cc1 | 18
Nc1ncnc2c1ncn2-c1cccc(F)c1 [SKF-97560] | 16
Nc1n[nH]c2nnc(-c3ccccc3)c(-c3ccccc3)c12 [GW554060] | 86
Cc1ccc(-c2ccc3c(ccc4sc5c(c43)NC[C@@H](C)N=C5N(C)C)n2)cn1 | 0
COc1cc2ncn(-c3cc(OCc4ccc(S(C)(=O)=O)cc4)c(C(N)=O)s3)c2cc1OC [GW869979] | 9
Cl.NS(=O)(=O)c1cccc(Nc2cc(-c3ccc(F)cc3)n[nH]2)c1 [GW824645] | 10
COc1cccc(C2=C(N(C)c3ccccc3)C(=O)NC2=O)c1 [SB-334865] | 0
CCn1c(-c2ccoc2)nc2cnccc21 [SB-733887] | 0
COc1cc2nccc(Nc3cccc(Oc4ccccc4)c3)c2cc1OC.Cl [GW284543] | 25
CCC(=O)c1c(-c2ccccc2)c2cc(Cl)ccc2c(=O)n1Cc1cc(S(C)(=O)=O)n(CC(N)=O)n1 | 0
CCn1c(-c2nonc2N)nc2ccccc21 [SB-693162/GW549034] | 45
CN(C)c1cc(-c2ccc3c(N)n[nH]c3c2)nc(N)n1 [GSK2219329] | 0
Cc1ccccc1COc1cc(-n2cnc3cc(Cl)ccc32)sc1C(N)=O [GW813349] | 24
Cl.c1ccc(Cn2cnc3cc(Nc4ncnc5ccccc45)ccc32)cc1 [GW272142] | 0
Nc1ncnc2c1ncn2-c1cccc2ccccc12 [SKF-97184] | 0
COc1ccc(CNC(=O)NC2CCN(c3ccnc(Nc4ccc(F)cc4)n3)C2)cc1 (centres unmarked) [GSK1379706] | 13
